Data: publication PMC7862700, “An all-to-all approach to the identification of sequence-specific readers for epigenetic DNA modifications on cytosine”

Columns and labels:
Assay in all cases: DAPPL (digital affinity profiling via proximity ligation, sequencing); 10 mM Tris-HCl pH 7.5, 50 mM NaCl, 1 mM DTT, 4% glycerol, room temperature, 30 min; GST-TFs on glutathione beads, 16-mer random dsDNA library, 0.1% formaldehyde crosslink after washing; high values mean tight binding
FLI1 = molecular target: T1, FLI1 (Homo sapiens, UniProt Q01543 1-452); conditions: protein: recombinant; tags: N-terminal GST; dsDNA, one strand shown
T1 sequence: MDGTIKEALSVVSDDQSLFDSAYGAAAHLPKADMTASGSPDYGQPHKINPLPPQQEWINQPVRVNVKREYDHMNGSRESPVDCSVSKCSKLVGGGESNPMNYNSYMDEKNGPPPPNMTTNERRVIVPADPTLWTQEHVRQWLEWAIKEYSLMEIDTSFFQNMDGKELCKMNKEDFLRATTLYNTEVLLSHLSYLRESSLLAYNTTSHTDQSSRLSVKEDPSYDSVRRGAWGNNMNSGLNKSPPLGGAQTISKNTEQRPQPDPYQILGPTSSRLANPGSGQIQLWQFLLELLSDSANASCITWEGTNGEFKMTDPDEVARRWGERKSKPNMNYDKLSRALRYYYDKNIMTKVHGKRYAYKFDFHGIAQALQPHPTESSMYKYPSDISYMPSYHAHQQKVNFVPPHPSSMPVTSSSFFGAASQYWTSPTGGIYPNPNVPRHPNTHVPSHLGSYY
How it was run: (§1)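 Binding signal is defined as a hexamer's read frequency for one factor over its frequency for the tag-only sample. To obtain reads, GST-fused human transcription factors were expressed in yeast, captured on glutathione beads, barcoded with DNA and pooled with that sample. Pools met 200 nmole of a 16-mer random double-stranded DNA library in Tris/NaCl/DTT/glycerol buffer for 30 min at room temperature before washing, 0.1% formaldehyde crosslinking, proximity ligation (BsaI/T4 ligase, 1 h, 37 °C), PCR and Illumina NextSeq500 sequencing.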

ELK1 = molecular target: T2, ELK1 (Homo sapiens, UniProt P19419 1-428); conditions: protein: recombinant; tags: N-terminal GST; dsDNA, one strand shown
T2 sequence: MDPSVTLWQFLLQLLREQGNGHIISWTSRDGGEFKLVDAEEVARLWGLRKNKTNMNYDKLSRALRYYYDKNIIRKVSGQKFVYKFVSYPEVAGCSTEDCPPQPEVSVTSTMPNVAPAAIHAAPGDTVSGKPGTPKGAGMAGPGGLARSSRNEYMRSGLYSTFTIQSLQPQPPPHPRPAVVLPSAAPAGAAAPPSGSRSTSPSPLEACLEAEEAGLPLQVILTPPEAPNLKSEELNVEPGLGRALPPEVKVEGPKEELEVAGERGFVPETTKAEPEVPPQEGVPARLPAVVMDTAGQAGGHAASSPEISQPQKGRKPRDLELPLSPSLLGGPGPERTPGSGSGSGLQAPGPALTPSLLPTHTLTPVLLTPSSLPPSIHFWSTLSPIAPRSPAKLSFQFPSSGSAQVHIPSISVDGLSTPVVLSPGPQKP
How it was run: as §1

GABPA = molecular target: T3, GABPA (Homo sapiens, UniProt Q06546 1-454); conditions: protein: recombinant; tags: N-terminal GST; dsDNA, one strand shown
T3 sequence: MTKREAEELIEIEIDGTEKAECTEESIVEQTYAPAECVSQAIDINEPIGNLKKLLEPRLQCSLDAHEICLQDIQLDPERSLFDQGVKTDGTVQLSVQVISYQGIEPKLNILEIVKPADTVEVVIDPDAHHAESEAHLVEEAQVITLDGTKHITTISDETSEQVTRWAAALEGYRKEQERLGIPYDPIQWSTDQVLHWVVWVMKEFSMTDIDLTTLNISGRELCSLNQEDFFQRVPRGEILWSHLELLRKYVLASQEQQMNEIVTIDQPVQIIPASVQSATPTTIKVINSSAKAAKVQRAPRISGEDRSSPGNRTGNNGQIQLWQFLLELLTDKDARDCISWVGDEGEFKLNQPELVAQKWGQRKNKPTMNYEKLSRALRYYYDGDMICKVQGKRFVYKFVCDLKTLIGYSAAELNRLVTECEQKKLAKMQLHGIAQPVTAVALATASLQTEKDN
How it was run: as §1

ERG = molecular target: T4, ERG (Homo sapiens, UniProt P11308 1-479); conditions: protein: recombinant; tags: N-terminal GST; dsDNA, one strand shown
T4 sequence: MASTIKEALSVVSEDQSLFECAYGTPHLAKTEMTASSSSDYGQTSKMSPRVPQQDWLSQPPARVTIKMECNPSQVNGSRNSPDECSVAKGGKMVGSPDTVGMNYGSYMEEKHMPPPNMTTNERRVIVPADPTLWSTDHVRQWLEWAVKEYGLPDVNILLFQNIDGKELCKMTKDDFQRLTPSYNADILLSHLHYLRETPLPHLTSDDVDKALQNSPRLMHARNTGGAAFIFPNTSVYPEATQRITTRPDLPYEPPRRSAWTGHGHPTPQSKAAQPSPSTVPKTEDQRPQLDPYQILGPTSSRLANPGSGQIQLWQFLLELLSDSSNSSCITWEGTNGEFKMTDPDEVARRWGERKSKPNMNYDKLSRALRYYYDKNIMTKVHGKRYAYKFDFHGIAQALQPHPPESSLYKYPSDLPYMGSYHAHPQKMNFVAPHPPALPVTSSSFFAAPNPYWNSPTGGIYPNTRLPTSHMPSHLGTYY
How it was run: as §1

ELF1 = ELF1 (Homo sapiens, UniProt P32519 1-619); conditions: protein: recombinant; tags: N-terminal GST; dsDNA, one strand shown
How it was run: as §1

EHF = molecular target: T5, EHF (Homo sapiens, UniProt Q9NZC4 1-300); conditions: protein: recombinant; tags: N-terminal GST; dsDNA, one strand shown
T5 sequence: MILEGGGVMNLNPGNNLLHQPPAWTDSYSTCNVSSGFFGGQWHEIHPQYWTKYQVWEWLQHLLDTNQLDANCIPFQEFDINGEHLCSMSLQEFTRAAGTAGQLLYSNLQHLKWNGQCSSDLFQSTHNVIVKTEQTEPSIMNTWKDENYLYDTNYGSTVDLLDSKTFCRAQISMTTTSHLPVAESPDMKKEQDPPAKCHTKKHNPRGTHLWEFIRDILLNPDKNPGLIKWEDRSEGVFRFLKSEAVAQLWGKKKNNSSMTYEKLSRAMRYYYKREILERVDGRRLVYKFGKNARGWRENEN
How it was run: as §1

SPI1 = SPI1 (Homo sapiens, UniProt P17947 1-270); conditions: protein: recombinant; tags: N-terminal GST; dsDNA, one strand shown
How it was run: as §1

SPIB = SPIB (Homo sapiens, UniProt Q01892 1-262); conditions: protein: recombinant; tags: N-terminal GST; dsDNA, one strand shown
How it was run: as §1

ELK3 = molecular target: T6, ELK3 (Homo sapiens, UniProt P41970 1-407); conditions: protein: recombinant; tags: N-terminal GST; dsDNA, one strand shown
T6 sequence: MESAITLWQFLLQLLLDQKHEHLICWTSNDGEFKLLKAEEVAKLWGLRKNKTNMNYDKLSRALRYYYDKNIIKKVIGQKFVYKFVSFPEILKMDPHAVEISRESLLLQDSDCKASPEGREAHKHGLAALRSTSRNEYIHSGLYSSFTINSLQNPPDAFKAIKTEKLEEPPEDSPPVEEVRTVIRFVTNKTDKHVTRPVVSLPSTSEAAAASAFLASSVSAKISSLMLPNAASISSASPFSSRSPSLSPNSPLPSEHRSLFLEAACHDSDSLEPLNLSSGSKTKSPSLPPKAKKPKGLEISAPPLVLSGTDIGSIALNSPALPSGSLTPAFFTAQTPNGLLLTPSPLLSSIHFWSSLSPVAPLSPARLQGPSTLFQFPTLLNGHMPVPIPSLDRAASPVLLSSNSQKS
How it was run: as §1

FEV = molecular target: T7, FEV (Homo sapiens, UniProt Q99581 1-238); conditions: protein: recombinant; tags: N-terminal GST; dsDNA, one strand shown
T7 sequence: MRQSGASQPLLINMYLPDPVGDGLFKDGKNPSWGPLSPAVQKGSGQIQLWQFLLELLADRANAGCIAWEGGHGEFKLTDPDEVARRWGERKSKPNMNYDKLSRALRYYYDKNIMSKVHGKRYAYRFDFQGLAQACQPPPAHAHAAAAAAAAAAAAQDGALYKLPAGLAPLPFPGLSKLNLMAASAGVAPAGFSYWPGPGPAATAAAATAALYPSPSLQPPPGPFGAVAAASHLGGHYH
How it was run: as §1

ETV5 = ETV5 (Homo sapiens, UniProt P41161 1-510); conditions: protein: recombinant; tags: N-terminal GST; dsDNA, one strand shown
How it was run: as §1

HSF1 = HSF1 (Homo sapiens, UniProt Q00613 1-529); conditions: protein: recombinant; tags: N-terminal GST; chain copies: 3; dsDNA, one strand shown
How it was run: as §1

SPIC = molecular target: T8, SPIC (Homo sapiens, UniProt Q8N5J4 1-248); conditions: protein: recombinant; tags: N-terminal GST; dsDNA, one strand shown
T8 sequence: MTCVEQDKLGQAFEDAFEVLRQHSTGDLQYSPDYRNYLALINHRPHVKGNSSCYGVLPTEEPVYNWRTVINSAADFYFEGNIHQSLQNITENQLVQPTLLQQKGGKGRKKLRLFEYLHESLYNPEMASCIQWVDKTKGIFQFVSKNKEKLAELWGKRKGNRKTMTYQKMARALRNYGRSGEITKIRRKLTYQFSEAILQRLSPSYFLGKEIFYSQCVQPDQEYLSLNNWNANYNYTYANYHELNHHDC
How it was run: as §1

ELF4 = ELF4 (Homo sapiens, UniProt Q99607 1-663); conditions: protein: recombinant; tags: N-terminal GST; dsDNA, one strand shown
How it was run: as §1

ELK4 = molecular target: T9, ELK4 (Homo sapiens, UniProt P28324-2 1-405); conditions: protein: recombinant; tags: N-terminal GST; dsDNA, one strand shown
T9 sequence: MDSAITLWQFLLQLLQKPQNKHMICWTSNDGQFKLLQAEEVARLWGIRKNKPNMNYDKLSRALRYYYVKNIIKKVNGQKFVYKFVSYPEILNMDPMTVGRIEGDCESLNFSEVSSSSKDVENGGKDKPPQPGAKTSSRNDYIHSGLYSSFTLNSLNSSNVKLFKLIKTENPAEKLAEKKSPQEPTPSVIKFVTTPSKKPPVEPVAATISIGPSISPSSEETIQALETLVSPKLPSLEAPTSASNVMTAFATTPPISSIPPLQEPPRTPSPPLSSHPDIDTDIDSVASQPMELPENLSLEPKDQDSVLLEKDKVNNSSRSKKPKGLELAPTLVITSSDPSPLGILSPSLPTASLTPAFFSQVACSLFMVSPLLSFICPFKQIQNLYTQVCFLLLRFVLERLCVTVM
How it was run: as §1

ETV2 = molecular target: T10, ETV2 (Homo sapiens, UniProt O00321 1-342); conditions: protein: recombinant; tags: N-terminal GST; dsDNA, one strand shown
T10 sequence: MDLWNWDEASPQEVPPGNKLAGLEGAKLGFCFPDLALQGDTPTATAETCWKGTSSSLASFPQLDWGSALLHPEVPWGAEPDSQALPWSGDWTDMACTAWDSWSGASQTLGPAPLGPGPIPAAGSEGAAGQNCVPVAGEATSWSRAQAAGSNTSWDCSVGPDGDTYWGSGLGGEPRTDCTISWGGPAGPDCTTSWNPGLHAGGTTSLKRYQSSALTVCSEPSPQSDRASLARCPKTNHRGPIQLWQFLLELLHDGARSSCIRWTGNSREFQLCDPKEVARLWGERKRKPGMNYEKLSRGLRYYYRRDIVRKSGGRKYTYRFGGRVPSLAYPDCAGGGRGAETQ
How it was run: as §1

ELF3 = molecular target: T11, ELF3 (Homo sapiens, UniProt P78545 1-371); conditions: protein: recombinant; tags: N-terminal GST; dsDNA, one strand shown
T11 sequence: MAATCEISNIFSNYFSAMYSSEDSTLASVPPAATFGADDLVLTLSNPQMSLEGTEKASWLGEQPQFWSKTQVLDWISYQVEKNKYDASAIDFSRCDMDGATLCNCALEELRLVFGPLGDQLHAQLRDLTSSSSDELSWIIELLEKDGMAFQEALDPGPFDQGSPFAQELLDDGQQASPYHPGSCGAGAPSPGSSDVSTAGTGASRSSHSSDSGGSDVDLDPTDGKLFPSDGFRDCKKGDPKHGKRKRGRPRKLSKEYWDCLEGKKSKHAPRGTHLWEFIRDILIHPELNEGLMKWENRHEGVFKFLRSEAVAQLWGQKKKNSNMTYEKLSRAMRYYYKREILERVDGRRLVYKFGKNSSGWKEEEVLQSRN
How it was run: as §1

CRX = CRX (Homo sapiens, UniProt O43186 1-299); conditions: protein: recombinant; tags: N-terminal GST; dsDNA, one strand shown
How it was run: as §1

ETV1 = ETV1 (Homo sapiens, UniProt P50549 1-477); conditions: protein: recombinant; tags: N-terminal GST; dsDNA, one strand shown
How it was run: as §1

Chain of ELF4 (Q99607 whole entry): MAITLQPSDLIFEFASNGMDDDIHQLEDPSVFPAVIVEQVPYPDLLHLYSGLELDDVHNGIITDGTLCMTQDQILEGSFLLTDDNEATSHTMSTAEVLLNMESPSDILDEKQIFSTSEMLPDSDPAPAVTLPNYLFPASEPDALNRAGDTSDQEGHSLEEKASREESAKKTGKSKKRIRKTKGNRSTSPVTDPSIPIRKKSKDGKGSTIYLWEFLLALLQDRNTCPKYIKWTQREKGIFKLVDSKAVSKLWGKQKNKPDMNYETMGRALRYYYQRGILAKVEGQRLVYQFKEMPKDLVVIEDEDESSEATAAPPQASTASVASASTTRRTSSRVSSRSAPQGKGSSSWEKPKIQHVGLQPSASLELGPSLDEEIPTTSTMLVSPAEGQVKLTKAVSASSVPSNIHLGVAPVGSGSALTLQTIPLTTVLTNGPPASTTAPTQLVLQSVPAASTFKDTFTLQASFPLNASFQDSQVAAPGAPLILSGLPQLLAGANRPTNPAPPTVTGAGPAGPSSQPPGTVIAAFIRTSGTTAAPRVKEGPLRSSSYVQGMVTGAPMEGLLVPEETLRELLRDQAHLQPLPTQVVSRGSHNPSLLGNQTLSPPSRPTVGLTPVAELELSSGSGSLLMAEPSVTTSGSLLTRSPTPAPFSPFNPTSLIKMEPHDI
Chain of CRX (O43186 whole entry): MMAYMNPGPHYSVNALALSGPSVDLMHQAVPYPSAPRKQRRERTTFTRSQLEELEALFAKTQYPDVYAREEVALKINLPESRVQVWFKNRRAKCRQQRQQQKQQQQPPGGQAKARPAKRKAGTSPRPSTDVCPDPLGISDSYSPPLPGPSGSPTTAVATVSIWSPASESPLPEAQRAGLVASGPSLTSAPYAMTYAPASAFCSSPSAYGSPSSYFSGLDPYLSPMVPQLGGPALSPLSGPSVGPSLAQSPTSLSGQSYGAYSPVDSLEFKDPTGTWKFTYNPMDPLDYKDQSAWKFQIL
Chain of ETV5 (P41161 whole entry): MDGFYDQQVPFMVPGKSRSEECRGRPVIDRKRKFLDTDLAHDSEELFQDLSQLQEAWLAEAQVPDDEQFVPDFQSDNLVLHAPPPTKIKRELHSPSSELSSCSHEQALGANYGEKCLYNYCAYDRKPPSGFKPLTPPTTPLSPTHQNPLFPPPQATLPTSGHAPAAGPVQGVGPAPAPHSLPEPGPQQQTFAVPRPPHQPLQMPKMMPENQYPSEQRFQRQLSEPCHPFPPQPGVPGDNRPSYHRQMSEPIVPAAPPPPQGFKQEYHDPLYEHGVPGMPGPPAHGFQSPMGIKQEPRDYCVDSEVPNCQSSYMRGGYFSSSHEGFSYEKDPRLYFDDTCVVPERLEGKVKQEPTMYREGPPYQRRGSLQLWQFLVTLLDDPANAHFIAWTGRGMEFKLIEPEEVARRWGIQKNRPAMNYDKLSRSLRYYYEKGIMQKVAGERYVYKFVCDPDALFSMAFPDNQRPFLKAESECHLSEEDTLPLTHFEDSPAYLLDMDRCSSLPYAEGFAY
Chain of SPIB (Q01892 whole entry): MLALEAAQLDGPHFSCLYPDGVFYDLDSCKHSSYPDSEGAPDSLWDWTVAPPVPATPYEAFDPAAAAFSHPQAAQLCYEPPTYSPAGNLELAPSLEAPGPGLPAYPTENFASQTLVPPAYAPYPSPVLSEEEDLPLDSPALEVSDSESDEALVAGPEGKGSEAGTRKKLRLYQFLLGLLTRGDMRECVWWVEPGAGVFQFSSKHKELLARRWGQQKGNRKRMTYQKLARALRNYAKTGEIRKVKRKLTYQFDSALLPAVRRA
Chain of HSF1 (Q00613 whole entry): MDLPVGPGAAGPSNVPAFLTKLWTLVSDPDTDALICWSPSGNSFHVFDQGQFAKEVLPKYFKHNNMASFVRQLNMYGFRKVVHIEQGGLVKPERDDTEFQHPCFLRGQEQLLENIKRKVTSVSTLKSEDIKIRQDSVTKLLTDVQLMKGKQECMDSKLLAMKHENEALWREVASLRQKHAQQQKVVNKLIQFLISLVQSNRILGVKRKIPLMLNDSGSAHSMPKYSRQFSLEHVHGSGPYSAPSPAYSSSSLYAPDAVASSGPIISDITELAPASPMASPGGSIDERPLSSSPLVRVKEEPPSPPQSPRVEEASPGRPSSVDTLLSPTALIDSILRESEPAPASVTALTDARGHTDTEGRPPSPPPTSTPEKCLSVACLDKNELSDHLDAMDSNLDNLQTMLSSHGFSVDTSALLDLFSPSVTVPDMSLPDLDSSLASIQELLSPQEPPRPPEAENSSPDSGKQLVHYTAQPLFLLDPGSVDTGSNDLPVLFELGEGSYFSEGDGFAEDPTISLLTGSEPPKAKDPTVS
Chain of ELF1 (P32519 whole entry): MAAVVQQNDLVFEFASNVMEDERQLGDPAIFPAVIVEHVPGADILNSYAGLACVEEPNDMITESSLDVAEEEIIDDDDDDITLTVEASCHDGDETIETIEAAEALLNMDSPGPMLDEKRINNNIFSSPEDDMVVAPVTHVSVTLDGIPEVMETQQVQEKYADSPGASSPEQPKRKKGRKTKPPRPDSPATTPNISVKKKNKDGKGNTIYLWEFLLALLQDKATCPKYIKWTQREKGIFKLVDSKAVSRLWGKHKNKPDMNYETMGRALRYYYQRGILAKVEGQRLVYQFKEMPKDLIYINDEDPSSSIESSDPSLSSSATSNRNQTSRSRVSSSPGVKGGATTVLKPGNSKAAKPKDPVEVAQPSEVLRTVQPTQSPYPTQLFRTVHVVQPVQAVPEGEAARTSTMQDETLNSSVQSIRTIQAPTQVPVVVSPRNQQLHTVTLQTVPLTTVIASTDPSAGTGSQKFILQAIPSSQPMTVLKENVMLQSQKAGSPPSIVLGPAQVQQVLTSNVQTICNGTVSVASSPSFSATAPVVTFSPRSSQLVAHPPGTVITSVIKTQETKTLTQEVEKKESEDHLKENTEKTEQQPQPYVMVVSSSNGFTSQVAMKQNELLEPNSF
Chain of ETV1 (P50549 whole entry): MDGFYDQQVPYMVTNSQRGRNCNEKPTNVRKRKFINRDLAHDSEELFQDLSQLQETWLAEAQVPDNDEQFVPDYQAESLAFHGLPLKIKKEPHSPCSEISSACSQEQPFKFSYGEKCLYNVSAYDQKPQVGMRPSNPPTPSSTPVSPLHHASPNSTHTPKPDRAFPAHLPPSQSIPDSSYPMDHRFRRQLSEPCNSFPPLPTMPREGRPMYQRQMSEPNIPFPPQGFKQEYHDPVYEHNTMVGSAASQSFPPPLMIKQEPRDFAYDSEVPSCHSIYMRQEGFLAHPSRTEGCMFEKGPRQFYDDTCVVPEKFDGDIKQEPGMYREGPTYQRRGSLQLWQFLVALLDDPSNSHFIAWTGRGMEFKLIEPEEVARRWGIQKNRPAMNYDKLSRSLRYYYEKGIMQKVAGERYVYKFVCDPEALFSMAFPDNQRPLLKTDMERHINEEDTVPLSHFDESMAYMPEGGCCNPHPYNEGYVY

ACGTTT
binding signal (FLI1): 1.21 fold enrichment (6-mer frequency, TF over GST control)
binding signal (ELK1): 1.18 fold enrichment (6-mer frequency, TF over GST control)
binding signal (GABPA): 1.18 fold enrichment (6-mer frequency, TF over GST control)
binding signal (ERG): 1.27 fold enrichment (6-mer frequency, TF over GST control)
binding signal (ELF1): 1.17 fold enrichment (6-mer frequency, TF over GST control)
binding signal (EHF): 1.16 fold enrichment (6-mer frequency, TF over GST control)
binding signal (SPI1): 1.12 fold enrichment (6-mer frequency, TF over GST control)
binding signal (SPIB): 1.35 fold enrichment (6-mer frequency, TF over GST control)
binding signal (ELK3): 1.2 fold enrichment (6-mer frequency, TF over GST control)
binding signal (FEV): 1.22 fold enrichment (6-mer frequency, TF over GST control)
binding signal (ETV5): 1.15 fold enrichment (6-mer frequency, TF over GST control)
binding signal (HSF1): 1.05 fold enrichment (6-mer frequency, TF over GST control)
binding signal (SPIC): 1.29 fold enrichment (6-mer frequency, TF over GST control)
binding signal (ELF4): 1.14 fold enrichment (6-mer frequency, TF over GST control)
binding signal (ELK4): 1.22 fold enrichment (6-mer frequency, TF over GST control)
binding signal (ETV2): 1.18 fold enrichment (6-mer frequency, TF over GST control)
binding signal (ELF3): 1.08 fold enrichment (6-mer frequency, TF over GST control)
binding signal (CRX): 1 fold enrichment (6-mer frequency, TF over GST control)
binding signal (ETV1): 1.22 fold enrichment (6-mer frequency, TF over GST control)
